# BAZ2B inh – inhibitors of human BAZ2B bromodomain; AlphaScreen BAZ2B-H3K14Ac peptide displacement; AID 504333; Potency, µM (series often up to 114 µM), actives largely listed as inhibitors; Q9UIF8; 360,000 tested, 4.4% active; further: nearly all actives have a fitted effect of over 60% in size
#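 BAZ2B 50 nM plus b-H3(5-23)K14Ac 50 nM, PBS pH 7.4/0.01% Tween-20, 30 min RT; compound added (max 110 uM), 30 min RT; streptavidin donor/Ni-chelate acceptor beads 10 ug/mL final, 20 min dark; AlphaScreen read.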
# JMJD2A Tudor inh – JMJD2A Tudor domain (human) inhibition | O75164 | AID 504339 | 390,000 tested, 4.4% active | AlphaScreen JMJD2A-Tudor / H3K4me3 peptide binding | Potency, µM (titrated, usually from 114 µM), hits mostly inhibitors; further: nearly all actives have a fitted effect of over 50% in size
# KAT2A inh – blocks human GCN5L2 histone acetyltransferase | Q92830 | AID 504327 | Potency, µM (series often up to 58.9 µM), actives largely listed as inhibitors | 390,000 tested, 0.21% active | GCN5L2 HAT assay, ThioGlo1 CoA-SH fluorescence
#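 GCN5L2 (20nM final) in 50mM HEPES, 0.1mM EDTA pH 7.5, 0.01% Tween-20 was preincubated 15 min at room temperature with compound, then given ThioGlo1 (50uM), H3(1-25) peptide (75uM) and acetyl-CoA (70uM); CoA-thiol fluorescence (Ex340/Em540) was read at 0 and 20 min.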
# HP1b chromo inh – HP1-beta chromodomain-methylated histone interaction inhibition | P83916 | AlphaScreen HP1-beta / biotin-H3K9me3 peptide binding | Potency, µM (series often up to 114 µM), hits mostly inhibitors | 390,000 tested, 0.56% active | AID 540317; further: nearly all actives have a fitted effect of over 70% in size
# Target sequence (P83916 whole entry, looked up): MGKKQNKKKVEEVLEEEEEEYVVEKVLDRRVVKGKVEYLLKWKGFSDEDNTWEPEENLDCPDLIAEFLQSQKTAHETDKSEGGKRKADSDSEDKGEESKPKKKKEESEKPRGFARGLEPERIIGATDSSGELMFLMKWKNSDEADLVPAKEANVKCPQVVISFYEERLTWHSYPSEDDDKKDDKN
#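 HP1-beta protein (50 nM final) preincubated 30 min at room temperature with biotinylated H3(1-18)K9me3 peptide (50 nM) in PBS pH 7.4, 0.01% Tween-20, then compound added for 30 min. AlphaScreen streptavidin donor/nickel chelate acceptor beads (10 ug/mL final), 30 min dark, luminescence read.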
# PLK1 PBD block – inhibitors of human PLK1 polo-box domain binding; 360,000 tested, 2.8% active; P53350; AID 720504; Plk1 PBD binding of FITC phosphopeptide, fluorescence polarization; Potency, µM, most hits filed as inhibitors; further: series mostly up to about 57 µM; nearly all actives have a fitted effect of over 65% in size
# PI5P4K alpha inh – inhibitors of human PI5P4K alpha; 330,000 tested, 1.2% active; PI5P4Kalpha enzyme, ADP-Glo luminescence, 60 min; stronger effect = lower value; AID 652105; max response, %; P48426; active means max response of -50% or lower; inconclusive means between -30% and -50%; inactive means -30% or higher; further: value at the top dose of about 77 µM
# Target sequence (P48426 whole entry, looked up): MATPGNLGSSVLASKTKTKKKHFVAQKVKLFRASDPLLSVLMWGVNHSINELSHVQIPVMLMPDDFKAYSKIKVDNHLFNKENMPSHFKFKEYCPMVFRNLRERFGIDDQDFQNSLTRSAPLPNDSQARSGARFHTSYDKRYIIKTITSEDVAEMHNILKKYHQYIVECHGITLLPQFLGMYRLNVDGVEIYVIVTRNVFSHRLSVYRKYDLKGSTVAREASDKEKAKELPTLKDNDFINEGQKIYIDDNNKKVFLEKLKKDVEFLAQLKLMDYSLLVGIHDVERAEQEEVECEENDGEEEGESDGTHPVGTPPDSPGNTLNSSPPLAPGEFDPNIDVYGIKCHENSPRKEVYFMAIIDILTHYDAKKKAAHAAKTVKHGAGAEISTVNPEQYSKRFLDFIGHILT
#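 Reactions run in 0.038 M HEPES pH 7.4, 0.28 mM EGTA, 0.1% CHAPS and 5% DMSO, with PI5P4Kalpha, substrate, compound and 5 microM ATP final, one hour at room temperature. Readout is ADP-Glo luminescence.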
# A number is an active result; n = inactive; u = inconclusive; x = no result given; [ ] = another dose, or the depositor's remark. Shown are actives, neighbours in structure and some others; about 7% of the full set was active somewhere. Unless noted, the call rests on the fitted dose curve; in most records, active means well fitted curve in the direction sought with a large enough effect; inconclusive means small, poorly fitted or top-dose-only effect, or another doubt; inactive means no such curve, though single readings can be large; an effect the other way counts as inactive or inconclusive.
SMILES,BAZ2B inh,JMJD2A Tudor inh,KAT2A inh,HP1b chromo inh,PLK1 PBD block,PI5P4K alpha inh
COC1=C(Nc2ccc(OC)cc2)C(=O)c2ccccc2C1=O,8.9µM,20µM,n,22µM,n,n
CCc1cccc(CC)c1NC(=O)C1CCC(CNS(=O)(=O)c2cccc3nsnc23)CC1 (centres undefined),n,n,n,n,x,x
COC(=O)c1ccc(CSC2=NC[C@@H]3[C@@H]4C(=O)N(Cc5ccccc5)C(=O)[C@@H]4[C@](Cc4ccccc4)(C(=O)OC)N23)cc1,x,79.4µM,n,n,n,n
Cc1nc(N)sc1N=Nc1ccccc1C(F)(F)F,28µM,50µM,n,35µM,n,n
O=C(O)CCN1C(=O)/C(=C\c2cccc(OCc3ccccc3)c2)SC1=S,n,n,u,n,18.9µM,n
COc1cccc(OC)c1NC(=O)Cn1nc(C)c2ccccc2c1=O,n,u,n,n,30µM,n
COc1cc(CN2CCC(C)CC2)ccc1OCc1ccccc1,u,25µM,n,u,n,n
COC1=C/C(=C/c2c(N)n3c(nc2=O)sc2cc(S(C)(=O)=O)ccc23)C=CC1=O,n,u,n,n,n,-76.2
COc1c(O)ccc(/C=C(\C#N)c2nc3ccccc3[nH]2)c1[N+](=O)[O-],40µM,u,n,u,n,u
COC(=O)c1ccc2c(C)c(C(C)(C)O)[nH]c2c1,u,n,n,n,n,n
CC1=NN(C(N)=S)C(=O)C1N=Nc1c(Cl)cc([N+](=O)[O-])cc1Cl (centres undefined),40µM,28µM,n,u,u,-57
CCOC(=O)c1ccc(NC(=O)CC(C)n2nc(C)cc2C)cc1 (centres undefined),n,n,n,n,x,x
O=C(CN1CCCCC1)Nc1ccccc1NC(=O)CN1CCCCC1,n,n,n,n,n,n
CC(C)OC(=O)N(C)C[C@@H]1OCc2cnnn2CCCC(=O)N([C@@H](C)CO)C[C@@H]1C,x,x,x,x,n,n
S=C1SCN(Cc2cccnc2)CN1Cc1ccccc1,n,n,n,n,n,n
COc1cc(/C=C2/C(=N)N3C(SC)=NSC3=NC2=O)ccc1OC(=O)c1ccco1,n,n,n,n,u,u
Cc1cc(C(c2cc(C)c(N)c(C)c2)c2ccco2)cc(C)c1N,x,79µM,x,79µM,n,n
Cc1cc(C(=O)Nc2nc(-c3ccccn3)cs2)ccc1[N+](=O)[O-],28µM,n,n,n,u,n
O=C(OC1Cc2c(O)cc(O)cc2OC1c1cc(O)c(O)c(O)c1-c1c(C2Oc3cc(O)cc(O)c3CC2O)cc(O)c(O)c1O)c1cc(O)c(O)c(O)c1 (centres undefined),x,x,16µM,x,x,x
COc1ccc(NC(=O)Cn2ccn(-c3ccc(C)c(C)c3)c(=O)c2=O)cc1Cl,n,n,n,n,x,x
CC(C)(C)c1ccc(-n2ncc3c2CCCC3NC(=O)CN2CCCC2=O)cc1 (centres undefined),n,n,n,n,n,n
COCCNc1nc(-c2ccc(OC)cc2)c(-c2ccc(OC)cc2)s1,71µM,u,n,n,u,n
Cc1ccc(-c2cc(-c3n[nH]c(=S)o3)c3ccccc3n2)cc1,u,u,u,n,27µM,n
CC(=O)Nc1ccc(NC2=CC(=O)c3ccccc3C2=O)cc1,13µM,25µM,n,n,n,n
Cc1csc(Nc2ccccc2)[n+]1-c1ccccc1,45µM,22µM,n,28µM,n,n
SMILES,BAZ2B inh,JMJD2A Tudor inh,KAT2A inh,HP1b chromo inh,PLK1 PBD block,PI5P4K alpha inh
Cc1cc(-c2nnc(SCC(=O)Nc3ccccc3C)n2N)n[nH]1,n,n,n,n,n,n
O=C(CSCc1ccccc1Cl)NCc1ccc(Cl)c(Cl)c1,n,n,n,n,x,x
O=C(c1noc2c1CCCC2)N1CCN(c2ccc(F)cc2)CC1,n,n,n,n,n,x
Cc1ccc(OCC(=O)N(C)CCc2ccccn2)cc1,u,10µM,n,n,n,x
CCN1/C(=C/c2cc[n+](C)cc2)C=Cc2cc(C)ccc21,u,u,n,u,n,n
Cc1cc(=O)[nH]c(SCC(=O)Nc2nnc(SCc3ccccc3)s2)n1,n,n[11.4 µM],n,n,24µM,n
CCCS(=O)(=O)NC(=O)C1(C)CCN(C(=O)Cc2ccc3ccccc3c2)C1 (centres undefined),x,x,x,x,n,n
CCc1ccccc1NC(=O)CSc1ncc(S(=O)(=O)c2ccc(C(C)C)cc2)c(N)n1,n,20µM,n,n,x,x
N=c1c2c(ccn1-c1ccccc1)Oc1ccc3ccccc3c1C2c1ccccc1 (centres undefined),x,40µM,x,x,x,x
O=C(O)Cc1nn(Cc2ccc(Br)cc2F)c(=O)c2ccccc12,x,x,n,x,x,x
CCCN1CCN(C(=O)c2ccc(CS(=O)c3ccc(F)cc3)o2)CC1 (centres undefined),n,n,n,n,n,n
Cc1cc(Nc2ccc(C(C)C)cc2)nc(-n2nc(C)cc2C)n1,n,u,n,n,x,x
Cc1cccc(CNC(=O)C2CCC(=O)N(CC3CCCCC3)C2)c1 (centres undefined),x,x,x,x,n,n
C=CCNc1nnc(SC2CC(=O)N(c3ccc(OC)cc3)C2=O)s1 (centres undefined),n,45µM,n,n,27µM,x
Cc1ccc(/C=C2/NC(=O)N(c3ccccc3)C2=O)o1,56µM,n,u,n,n,x
C(=N\n1cnnc1)/c1ccc2c(c1)OCO2,n,n,n,n,n,n
Cc1ccc2ccc(C(Nc3ccccc3)c3ccc(C(C)C)cc3)c(O)c2n1 (centres undefined),x,x,x,x,n,n
CN(C(=O)CSc1ccc(S(=O)(=O)N2CCCCC2)cn1)c1ccccc1,n,n,n,n,n,n
CCCCn1c(O)c(N=NC(=O)c2ccco2)c2ccccc21,u,u,n,u,19µM,n
Cc1ccc(C(C)C)c(OCCCN(C)Cc2ccccc2)c1,u,22µM,n,u,n,n
O=C(O)c1cc(S(=O)(=O)Nc2cccc3ccccc23)c(Cl)cc1Cl,n,79µM,n,n,u,n
CCN1C(=O)c2ccccc2S(=O)c2ccc(C(=O)N3CCN(c4ccccc4OC)CC3)cc21 (centres undefined),n,n,n,n,x,x
Cc1nnc(NS(=O)(=O)c2ccc(N=Nc3ccc(N)nc3N)cc2)s1,x,50.1µM,x,u,n,u
O=S(=O)(O)c1cccc(N=Nc2c(O)ccc3ccccc23)c1,11µM,u,n,u,n,-54
CCOC(=O)N1CCN(CC(O)COCc2ccccc2)CC1 (centres undefined),n,n,n,n,n,n
CC1(C)CC(=O)c2cc(-c3nc(-c4ccc(Cl)cc4)cs3)c(=O)n(-c3ccc(F)cc3)c2C1,n,n,n,n,x,x

# High-throughput results: PubChem, National Center for Advancing Translational Sciences (NCATS)
